The results in this text go back to PubChem BioAssay AID1053122 (Broad Institute, 2014).

SMILES strings stand for the structures. Potency and affinity values are given separately. Calls of active or inactive are those of the source.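 How the source made its calls: active means CTGF level falls with dose and the fitted half-maximal dose is at most twice the top valid dose; inconclusive means flat fit with 30 to 70% drop, or a poor fit; inactive means the rest.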

A short description of the assay: YAP1 pathway inhibition via CTGF transcript levels, dose response, cell-based, DLD1 colon cancer, RT-qPCR, cherry-pick (AID 1053122). As to conditions: DLD1 CTGF mRNA (YAP1 pathway), 24 h; series mostly up to 26 µM. (In general: Real-time PCR tracks product formation cycle by cycle.)
Regarding `CO[C@@H]1CN(C)C(=O)c2cc(NS(=O)(=O)c3ccccc3C)ccc2OC[C@@H](C)N(S(=O)(=O)c2ccccc2)C[C@H]1C`, the result was inactive.

Consider `CC(C)(C)S(=O)N1Cc2cc(C(=O)NCc3ccc4c(c3)OCO4)nc(-c3cccc(-c4cccc(F)c4)c3)c2[C@@H]1CCO` (stereo partly drawn), for which the call was inactive.

With `COc1ccc(S(=O)(=O)Nc2ccc3c(c2)C(=O)N([C@@H](C)CO)C[C@H](C)[C@@H](CN(C)S(=O)(=O)c2ccc(Cl)cc2)OCCCC[C@@H](C)O3)cc1`, the molecule was called inactive.

On to `COCC(=O)N1CC[C@@H]2[C@H](CO)Nc3ccc(C#Cc4ccc(F)cc4)cc3[C@@H]21`, for which the molecule was called inactive.

`C[C@@H]1CN([C@@H](C)CO)C(=O)c2ccccc2-c2ccccc2CO[C@@H]1CN(C)S(=O)(=O)c1cn(C)cn1`: the molecule was classed as inactive.

Regarding `CCC(=O)N1C[C@H](C)[C@@H](OC)CN(C)C(=O)c2cc(NC(=O)Nc3ccc(Cl)cc3)ccc2OC[C@@H]1C`, the result was inactive.

`CN1CCN(C(=O)C[C@@H]2CC[C@H]3[C@@H](COc4ccc(NC(=O)C5CCOCC5)cc4C(=O)N3C)O2)CC1`: the outcome was inactive.

For `COc1ccc([C@H]2C/C=C\C[C@@H](c3ccc4c(c3)OCO4)NC(=O)[C@@H](c3ccccc3)CC(=O)N2)c(OC)c1`, the molecule was classed as inactive.

`CC(C)(C)[S@@](=O)N1Cc2cc(C(=O)NCC(F)(F)F)nc(-c3cccc(-c4cccc(F)c4)c3)c2[C@H]1CCO`: the result was inactive.

Regarding `C[C@H](CO)N1C[C@H](C)[C@H](CN(C)Cc2ccc(Oc3ccccc3)cc2)OCc2ccccc2-c2ccccc2C1=O`, the call was inactive.

Turning to `C[C@H](O)C#Cc1ccc([C@H]2[C@@H](CO)N3CCCCN(C(=O)c4ccc5c(c4)OCO5)C[C@@H]23)cc1`, the result was inactive.

On to `O=S(=O)(Cc1ccccc1)N1CC2(C1)[C@H](c1ccccc1)[C@H](CO)N2CC1CCCC1`, for which the result was inactive.

`Cc1ccc(S(=O)(=O)N[C@H]2C=C[C@H](CC(=O)NCc3ccc(Cl)c(Cl)c3)O[C@H]2CO)cc1`: the result was inactive.

On to `C[C@@H]1CN([C@@H](C)CO)C(=O)CCCn2nncc2CO[C@@H]1CN(C)C(=O)c1cc(-c2ccccc2)on1`, for which the molecule was called inactive.

With `C[C@@H]1CC=CC[C@@H](c2cccc(Cl)c2)NC(=O)[C@@H](Cc2ccccc2)N(C)C(=O)c2ccccc2O1` (mixture of isomers), the molecule was called inactive.

Take `NCC[C@H]1CC[C@@H](NC(=O)NC2CCCCC2)[C@H](CO)O1`: the molecule was called inactive.

On to `CC(=O)N1CCCCN2[C@@H](CO)[C@H](c3ccc(-c4ccccc4)cc3)[C@@H]2C1`, for which the outcome was inactive.

In the case of `Cc1cccc(-c2ccc([C@@H]3[C@@H](CO)N4CCCCN(S(=O)(=O)c5ccccc5F)C[C@@H]34)cc2)c1`, the call was inactive.

For `C[C@H]1CN([C@@H](C)CO)S(=O)(=O)c2ccc(-c3cncnc3)cc2O[C@@H]1CN(C)C(=O)NC1CCCC1`, the outcome was inactive.

Regarding `COc1cccc(C#Cc2ccc3c(c2)O[C@@H](CN(C)C(=O)CN2CCOCC2)[C@@H](C)CN([C@@H](C)CO)S3(=O)=O)c1`, the outcome was inactive.

`C[C@@H]1CN([C@H](C)CO)C(=O)CCCn2nncc2CO[C@@H]1CN(C)Cc1cccc(C(F)(F)F)c1`: the call was inactive.

On to `CCC(=O)N1Cc2cc(C(=O)NCc3cccc(F)c3)nc(-c3cccc(C4=CCCC4)c3)c2[C@H]1CCO`, for which the molecule was classed as inactive.

For the molecule `CC(C)(C)[S@](=O)N1Cc2cc(C(=O)NCc3ccccn3)nc(-c3cccc(-c4ccccc4F)c3)c2[C@@H]1CCO`, the molecule was called inactive.

On to `CN1C(=O)c2cc(NS(=O)(=O)c3ccccc3F)ccc2OC[C@@H]2O[C@@H](CC(=O)NC3Cc4ccccc4C3)CC[C@@H]21`, for which the molecule was classed as inactive.

As to `C/C=C/c1cccc(-c2nc(C(=O)Nc3nccs3)cc3c2[C@@H](CCO)N(C(=O)NC(C)C)C3)c1`, the outcome was inactive.

As for `CCCNC(=O)N1[C@H](C#N)[C@@H](c2ccc(C#Cc3cccc(F)c3)cc2)[C@@H]1CO`, the molecule was called inactive.

Consider `CCCC#Cc1ccc([C@@H]2[C@@H](C#N)N(C(=O)CN3CCOCC3)[C@H]2CO)cc1`, for which the outcome was inactive.

On to `O=S(=O)(c1ccccc1)N1CCCCN2[C@H](C1)[C@@H](c1ccc(C#CC3CCCC3)cc1)[C@@H]2CO`, for which the outcome was inactive.

For `O=C(Nc1ccc2c(c1)[C@H]1C[C@@H](CC(=O)N3CCc4ccccc4C3)O[C@@H](CO)[C@H]1O2)c1ccc2c(c1)OCO2`, the call was inactive.

Regarding `CC(C)(C)[S@@](=O)N1Cc2cc(C(=O)NCCc3ccncc3)nc(-c3cccc(-c4cccc(C#N)c4)c3)c2[C@H]1CCO`, the call was inactive.

As to `C[C@@H]1CN([C@@H](C)CO)C(=O)c2cc(NC(=O)Nc3ccccc3)ccc2O[C@@H](C)CCCCO[C@@H]1CN(C)C(=O)Nc1ccccc1`, the call was inactive.

With `CN1C(=O)c2cc(NC(=O)Cc3cccs3)ccc2OC[C@@H]2O[C@@H](CC(=O)NCCc3ccncc3)CC[C@H]21`, the result was inactive.

Consider `COc1ccc(NC(=O)N(C)C[C@H]2Oc3c(NC(=O)CCCCCC(=O)Nc4ccccc4N)cccc3C(=O)N([C@H](C)CO)C[C@@H]2C)cc1`, for which the outcome was inactive.

For the molecule `C[C@@H]1CN([C@@H](C)CO)C(=O)c2ccccc2-c2ccccc2CO[C@H]1CN(C)C(=O)Nc1cccc(C(F)(F)F)c1`, the molecule was classed as inactive.

`Cc1ccc(S(=O)(=O)N2CC[C@@H]3[C@H]2c2cc(-c4cccc(C(=O)N(C)C)c4)ccc2N[C@@H]3CO)cc1`: the outcome was inactive.

Take `O=C(Nc1ccc(C(F)(F)F)cc1)Nc1ccc2c(c1)[C@H]1C[C@H](CC(=O)N3CCc4ccccc4C3)O[C@@H](CO)[C@H]1O2`: the call was inactive.

Take `COc1ccc2c3c([nH]c2c1)[C@H](CO)NCC31CCN(C(=O)Cc2cccnc2)CC1`: the call was inactive.

Regarding `O=C(CC1CC1)N1CC(=O)N2[C@@H](CO)[C@H](c3ccc(/C=C/c4ccccc4)cc3)[C@@H]2C1`, the molecule was called inactive.
